# Among all 220,000 compounds or so, about 1,100 (0.5%) were called active. This is one part of a sample in which actives are shown more often than they occur. A number with no mark means an inactive call.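 The calls were made as follows: active = inhibition above about 30% (limit read from the data); inactive = the rest.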
# Target: Neutrophil cytosol factor 1 (Homo sapiens) (UniProt P14598)
# Assay: p47phox/p22phox peptide binding inhibitors, primary screen, biochemical, uHTS, NADPH oxidase regulatory subunit (AID 1274);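 also: 0% = p47phox with labelled peptide and 100% = labelled peptide alone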
# Conditions: fluorescence polarization, 2 h, at 24.7 µM, stronger effect = higher value
# Chain of Neutrophil cytosol factor 1 (Homo sapiens) (P14598 whole entry, looked up): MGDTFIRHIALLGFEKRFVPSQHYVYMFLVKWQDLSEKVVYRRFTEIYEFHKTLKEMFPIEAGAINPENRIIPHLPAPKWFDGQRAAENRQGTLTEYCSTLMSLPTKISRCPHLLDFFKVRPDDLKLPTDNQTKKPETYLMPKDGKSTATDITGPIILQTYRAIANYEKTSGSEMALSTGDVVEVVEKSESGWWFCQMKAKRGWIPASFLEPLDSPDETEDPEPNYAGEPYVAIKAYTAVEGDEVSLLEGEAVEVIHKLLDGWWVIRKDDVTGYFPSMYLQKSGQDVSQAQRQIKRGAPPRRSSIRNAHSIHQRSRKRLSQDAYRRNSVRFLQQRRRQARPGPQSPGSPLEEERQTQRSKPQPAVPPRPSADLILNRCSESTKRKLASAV
row,Structure (SMILES),inhibition
1,O=c1ccnc(Nc2ccc(Cl)cc2)[nH]1,-15.2%
2,Cc1ccc(S(=O)(=O)N(c2cccc(C)c2)C2CCS(=O)(=O)C2)cc1 (configuration not stated),-5.65%
3,Cc1cccc(C)c1NC(=O)C1(N(C(=O)c2ccccn2)c2ccc(O)cc2)CCCCC1,-4.76%
4,O=[N+]([O-])c1ccc2c(c1)C(O)n1nc(-c3ccccc3)nc1S2 (configuration not stated),-0.84%
5,CC1(C)CC(N2CCN(C(c3ccccc3)c3ccccc3)CC2)=CC(=[N+]2CCCCC2)C1,30.8% (active)
6,COc1ccc(C(=O)N(Cc2ccc(N(C)C)cc2)C2CCS(=O)(=O)C2)cc1 (configuration not stated),-10.9%
7,S=c1[nH]nc(NCCc2ccccc2)s1,35.4% (active)
8,CCOC(=O)C1(O)CC(C)=NN1C(=O)c1cccc(Br)c1 (configuration not stated),-4.11%
9,Oc1oc(-c2ccccc2Br)nc1/C=N/c1ccccn1,-6.08%
10,O=C(CCc1ccccc1)Nc1ncc([N+](=O)[O-])s1,41.8% (active)
11,Nc1c(NCCc2ccccc2)c2ccccc2oc1=O,-7.7%
12,CC(C)N1CCC(N2CCN(Cc3cccnc3)CC2CCO)CC1 (configuration not stated),-4.11%
13,O=C(Nc1ccccc1)N(Cc1cccnc1)Cc1ccco1,-9.87%
14,CCOc1cc(NC(=S)NCc2ccco2)c(OCC)cc1NC(=O)c1ccco1,4.63%
15,CCOC(=O)C1CCN(C(=O)c2oc3ccc(S(=O)(=O)N4CCCCCC4)cc3c2C)CC1,-9.11%
16,O=c1[nH]c2ccccc2n2c(-c3ccccc3)nnc12,69.6% (active)
17,Cc1nc(C)c(-c2csc(NCCc3ccccc3)n2)s1,-1.49%
18,COc1cccc(OCC(=O)NNC(=O)c2cnccn2)c1,-5.83%
19,CC1CCC(NC(=O)c2ccc(N3CCCC3=O)cc2)CC1 (configuration not stated),-4.19%
20,CCOc1cc(/C=C(/C#N)c2ccc(Cl)cc2)cc(Cl)c1OCC(=O)O,-9.24%
21,CCOc1ccc2nc(C(=O)N3CCCC(C)C3)sc2c1 (configuration not stated),-1.85%
22,O=C(Nc1ccc2c(c1)OCCO2)c1cnccn1,161% (active)
23,NNc1nc2c(Cl)cccc2s1,-5.57%
24,COc1cc(OC)c(OC)cc1/C=N/Nc1ncnc2c1[nH]c1ccc(C)cc12,34.2% (active)
25,CCC(=O)Nc1cccc(NC(=O)CSc2nnc(-c3ccc(NS(C)(=O)=O)cc3)n2C)c1,-16.1%

row,Structure (SMILES),inhibition
1,O=C(COC(=O)c1ccc(F)cc1F)Nc1ncccn1,-18.8%
2,O=C(Nc1ccccc1)O/N=C1/CCCc2occc21,-10.7%
3,COC(=O)CN1C(=O)N/C(=C/c2ccc(OC)c(C)c2OC)C1=O,5.97%
4,Cc1cc(C)n(Cc2cnc(N3CCOCC3)s2)n1,-9.55%
5,CC(C)OCCCNc1ncnc2c1[nH]c1ccc(F)cc12,-10.6%
6,CCn1c(SCC(=O)N/N=C/c2ccncc2)nc2ccccc21,3.59%
7,O=C(Nc1ccc2c(c1)OCCO2)c1ccoc1,-11.2%
8,Cn1cnnc1SCC(=O)Nc1ccc(N2CCOCC2)cc1,50% (active)
9,Cc1ccc2c(CC(=O)NCc3cccs3)coc2c1,-14.7%
10,CCCNC(=S)N1CCCC(c2nc3ccccc3[nH]2)C1 (configuration not stated),-3.87%
11,COc1ccc(NC(=O)c2ccccc2CC[N+](=O)[O-])cc1,-4.4%
12,CCNC(=S)N1CCC(c2nc3cc(C)c(C)cc3[nH]2)CC1,-2.83%
13,O=C(c1cccc(C(=O)N2CCc3ccccc32)n1)N1CCc2ccccc21,45.6% (active)
14,CC1(OC(=O)CCc2ccccc2)C(=O)C=C2C=C(c3ccc(C#N)cc3)N(CCc3ccccn3)C=C2C1=O (configuration not stated),32.3% (active)
15,COc1ccc(N2C(=O)C(Cc3ccccc3)NC2=S)cc1 (configuration not stated),-10.2%
16,CCc1cc(Br)ccc1NC(=O)C1CCCO1 (configuration not stated),-3.52%
17,COc1cccc(-c2nc3cc(C)ccc3o2)c1,-18%
18,Cc1cc(C)c2nc(SCCC#N)nc(C)c2c1,1.52%
19,CC(Oc1ccc(-c2ccccc2)c(F)c1)c1ccn(S(=O)(=O)c2cccc3ccccc23)n1 (configuration not stated),30.5% (active)
20,O=C(O)C1=C[C@H](c2cccs2)C[C@H](OCCCCO)O1,-14.3%
21,Cc1ccc(C)c(CSc2nc(-c3ccco3)nc3c2c(=O)n(C)c(=O)n3C)c1,-1.58%
22,COc1ccccc1-n1ccnc1SCC(=O)NC(C)(C)C,130% (active)
23,CSC1=NC2(C)CCCCC2C12C=CC(=O)C=C2 (configuration not stated),12.3%
24,Oc1c(C=Nc2cccc3nsnc23)ccc2ccccc12,-51.3%
25,Cc1nnc(NC(=O)CSc2nccn2-c2cccc(C)c2C)s1,-2.14%

row,Structure (SMILES),inhibition
1,Cc1cc(C)n2nc(SCC(=O)NC(=O)NCc3ccco3)nc2n1,65.5% (active)
2,Cc1c(C(=O)N(Cc2ccccc2)Cc2cccnc2)cnn1-c1ccc(F)cc1,-0.45%
3,Cc1cc(=O)[nH]c(=S)[nH]1,-3.01%
4,CC1(C)CC(=O)C=C(N2CCCC2)C1,-17.5%
5,CC(C)(C)NC(=O)/C(=C/c1cccnc1)NC(=O)c1ccco1,-7.92%
6,Fc1ccccc1Cn1cnc(NC(=S)NCCc2ccccc2)n1,5.03%
7,COc1ccc2oc(-c3cccc(NC(=O)CSc4ccc(Cl)cc4)c3)nc2c1,152% (active)
8,CC(=O)NC(CC(=O)Nc1nccs1)c1ccccc1 (configuration not stated),1.69%
9,CN(C)C(=O)CSc1n[nH]c(-c2ccco2)n1,-9.79%
10,CCn1c(SCc2ccc(C)cc2)nnc1-c1nn(-c2ccccc2)ccc1=O,-13%
11,Cc1cc(C)cc(OCC(=O)Nc2ccc(S(=O)(=O)Nc3ccccn3)cc2)c1,-4.16%
12,CC(=O)Nc1nc(C)c(-c2csc(Nc3ccc(S(N)(=O)=O)cc3)n2)s1,-21.6%
13,CSCCNCc1cn(-c2ccc(F)cc2F)nc1-c1ccccc1C,30.6% (active)
14,O=C(CSc1ccc([N+](=O)[O-])cn1)Nc1ccc(N2CCOCC2)cc1,2.81%
15,COc1ccc(-c2csc3nc(-c4ccccc4F)oc(=O)c23)cc1OC,89.6% (active)
16,CN1/C(=C\C(=O)c2oc3ccccc3c2N)C(C)(C)c2ccccc21,-9.12%
17,O=C(Nc1cccc(NC(=O)c2ccco2)c1)c1cnccn1,-22.1%
18,Cc1ccc(C)c(-n2ccnc2SCC(N)=O)c1,-6.63%
19,O=C(Cc1c(F)cccc1Cl)Nc1ncc([N+](=O)[O-])s1,-2.51%
20,S=c1[nH]nc(Nc2ccccc2)s1,6.03%
21,CCn1c(CNS(=O)(=O)c2ccc(Cl)cc2)n[nH]c1=S,-6.22%
22,O=C1NC[C@@H](Cc2ccc(O)cc2)N(CCc2cccc(F)c2)C1=O,-6.81%
23,COc1cc(C(=O)NCc2ccc3c(c2)cc(C)n3C)cc(OC)c1OC,1.37%
24,C=CCOc1c(Br)cc(/C=N\n2nnnc2N)cc1OC,2.05%
25,CCCCN=C1C([N+](=O)[O-])=CC=C2C1=NC1(CCCCC1)N2O,103% (active)

row,Structure (SMILES),inhibition
1,CC(C)Cc1nn2c(=O)cc(O)nc2s1,-2.97%
2,Cn1c(=O)c([N+](=O)[O-])c(Oc2ccccc2)c2ccccc21,0.11%
3,N#CC1=C(N)N(c2ccccc2)C2=C(C(=O)CCC2)C1c1ccccc1 (configuration not stated),-23.4%
4,CC(=O)Nc1cccc(Oc2cc(C#N)c(C#N)cc2N2CCOCC2)c1,-5.37%
5,Cc1ccccc1CSc1nnc(CCCCCNC(=O)OC(C)(C)C)o1,-9.1%
6,O=C(CCN1C(=O)/C(=C/c2cccs2)SC1=S)NNC(=O)c1cccc(O)c1,-143%
7,COc1ccccc1CC(=O)Nc1ccc(F)cc1F,6.55%
8,CC(C)CNC(=O)COC(=O)c1ccccc1OCC(=O)Nc1ccc(Br)cc1,0.42%
9,CC1Cc2ccccc2N1C(=O)CSc1nc2ccccc2o1 (configuration not stated),-13.1%
10,Cc1ccc(Cc2c(C)nc3nc(SCC(=O)NCCN4CCOCC4)nn3c2C)cc1,2.55%
11,COc1ccc(SCCN2CCN(CC(C)C)CCC2=O)cc1,-5.09%
12,CC(C)(C)C(=O)OCc1nc(-c2ccc(O)c(O)c2)cs1,-9.67%
13,O=[N+]([O-])c1ccc(N=Cc2c(O)ccc3ccccc23)cc1,64.5% (active)
14,CC(=O)c1c(C)[nH]c(C(=O)Nc2cc(S(=O)(=O)N(C)C)ccc2C)c1C,-11.1%
15,O=[N+]([O-])C(=c1ccc2c(c1)N1C3=C(CCCC3)CC3CCCCC31N=2)[N+](=O)[O-] (configuration not stated),32.3% (active)
16,COC(=O)CSc1nccc(-c2cccs2)n1,57.9% (active)
17,CCNC(=O)CN(c1ccc(C)cc1)S(=O)(=O)c1ccc(SC)cc1,-7.61%
18,Cc1nc2nc(SCC(=O)NCc3ccco3)nn2c(C)c1Cc1ccccc1,39.5% (active)
19,CN1CCN(S(=O)(=O)c2ccc(NC(=S)NC(=O)C3CC3)cc2)CC1,5.87%
20,Cc1nc2c(-c3ccc(F)cc3)c(C)nn2c(C)c1CCC(=O)N1CCN(c2ccccn2)CC1,-1.7%
21,CCN(C(=O)COC(=O)/C=C/c1nc2ccccc2s1)C1CCS(=O)(=O)C1 (configuration not stated),-4.73%
22,O=C(NCc1cc(C(F)(F)F)cc(C(F)(F)F)c1)C1CC(c2cccc(F)c2)=NO1 (configuration not stated),-5.46%

# From PubChem BioAssay AID1274 (Emory University Molecular Libraries Screening Center, 2008)
